Laboratory results: PubChem BioAssay
The source made the active and inactive calls. Unless noted, no rule for the calls is given here.

Assays:
[1] = test system: Wnt5a (protein binding on small-molecule microarray); assay: small molecules binding Wnt5a protein – biophysical, small-molecule microarray, 635/667 nm fluorescence, primary screen (AID 1142); conditions: 635 nm fluorescence, higher = more signal;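 also: fluorescence read at 667 nm with signal to noise per printed feature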
[2] = ATP-based viability of Huh7 replicon cells – cell-based, CellTiter-Glo luminescence, basal, 48 h, cytotoxicity control for HCV replication inhibitor project, primary screen (AID 1143); conditions: higher = more signal, called active from +8 up or from −8 down;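 also: Huh7 hepatoma cells carrying a hepatitis C replication reporter with no stimulus; test concentration not given here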
[3] = Pseudomonas biofilm growth suppression – PAO1 strain, BacTiter-Glo luminescence, LB-PBS, primary screen (AID 1144); conditions: P. aeruginosa PAO1 biofilm, 12 h, higher = more signal
[4] = basal CRE-LacZ reporter activity in PC12 – cell-based, unstimulated, primary screen (AID 1145); conditions: no forskolin, luminescence, 4.5 h, higher = more signal, called active from +8 up or from −8 down
[5] = forskolin-driven CRE-LacZ activity in PC12 – cell-based, CRE-LacZ reporter, forskolin-stimulated, primary screen (AID 1146); conditions: luminescence, 4.5 h, higher = more signal, called active from +8 up or from −8 down;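 also: PC12 cells with 6xCRE LacZ reporter stimulated by forskolin 10 µM; beta-galactosidase reporter signal reflecting CREB driven transcription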
[6] = target: Streptavidin (Streptomyces avidinii) (UniProt P22629); assay: compounds binding control protein streptavidin – biophysical, small-molecule microarray, 635/667 nm fluorescence, artefact control for SMM compound annotation, primary screen (AID 1147); conditions: higher = more signal;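 also: signal reflects streptavidin binding to arrayed compounds as a control protein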
Chain of Streptavidin (Streptomyces avidinii) (P22629 whole entry, looked up): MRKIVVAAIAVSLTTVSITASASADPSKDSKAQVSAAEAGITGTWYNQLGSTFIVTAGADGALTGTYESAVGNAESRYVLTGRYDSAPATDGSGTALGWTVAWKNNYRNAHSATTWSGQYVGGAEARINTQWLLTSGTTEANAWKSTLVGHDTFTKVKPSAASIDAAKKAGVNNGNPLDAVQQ

[7] = probe aInhba binding on compound microarray – biochemical, small-molecule microarray, 635/667 nm fluorescence, primary screen (AID 1148); conditions: higher = more signal;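 also: score merges 667nm spot fluorescence with signal-to-noise for antibody binding to printed compounds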
Torsin-1A (Homo sapiens) [8] = target: Torsin-1A (Homo sapiens) (UniProt O14656); assay: TOR1A wild-type binding on microarray – cell lysate, small-molecule microarray, lysate, 635/667 nm, primary screen (AID 1149); conditions: COS7 hTOR1A-WT lysate, 635 nm fluorescence, higher = more signal
Chain of Torsin-1A (Homo sapiens) (O14656 whole entry, looked up): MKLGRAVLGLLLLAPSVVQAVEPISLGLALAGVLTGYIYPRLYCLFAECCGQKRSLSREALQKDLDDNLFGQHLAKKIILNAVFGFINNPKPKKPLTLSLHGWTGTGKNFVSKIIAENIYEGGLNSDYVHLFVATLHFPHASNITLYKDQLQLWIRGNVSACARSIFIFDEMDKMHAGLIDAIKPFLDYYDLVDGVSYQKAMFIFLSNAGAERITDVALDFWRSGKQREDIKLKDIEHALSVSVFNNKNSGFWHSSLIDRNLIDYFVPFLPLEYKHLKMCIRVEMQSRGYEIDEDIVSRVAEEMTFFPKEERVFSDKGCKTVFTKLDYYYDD

Torsin-1A (Homo sapiens) [9] = target: Torsin-1A (Homo sapiens) (UniProt O14656); assay: torsin A mutant lysate binding on microarrays – cell lysate, small-molecule microarray, COS7 lysate, 635/667 nm fluorescence, primary screen (AID 1150); conditions: COS7 hTOR1A mutant lysate, 635 nm fluorescence, higher = more signal;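 also: score pools 667 nm emission and signal to noise measuring lysate protein binding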
[10] = test system: Sonic hedgehog protein (Shh); assay: Sonic hedgehog microarray binding compounds – biochemical, small-molecule microarray, 635/667 nm fluorescence, primary screen (AID 1151); conditions: 635 nm fluorescence, higher = more signal;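 also: Shh protein binding to compounds spotted on small-molecule microarray slides; score combines spot fluorescence intensity with signal-to-noise across triplicate slides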
[11] = optical density shifts of acrAB sulA E. coli – strain DRC41, OD650, 48 h, E. coli filamentation inducer project, primary screen (AID 1152); conditions: higher = more signal, called active from +8 up or from −8 down;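 also: E. coli MC1000 strain DRC41 lacking acrAB efflux pump and sulA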
[12] = probe aLefty1 binding on compound microarray – biochemical, small-molecule microarray, 635/667 nm fluorescence, primary screen (AID 1153); conditions: higher = more signal;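 also: score merges spot fluorescence with signal-to-noise ratio from the scanned slide images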
[13] = plasmodial surface anion channel blockers, osmotic lysis – cell-based, P. falciparum Indochina, OD700, 1 h, primary screen (AID 1154); conditions: P. falciparum Indochina infected RBC osmotic lysis, higher = more signal, called active from +8 up or from −8 down
[14] = plasmodial surface anion channel blockers, osmotic lysis – cell-based, P. falciparum Indochina, OD700, 2 h, primary screen (AID 1155);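 also: lysis reports solute entry through the parasite surface anion channel PSAC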; conditions: P. falciparum Indochina infected erythrocytes, higher = more signal, called active from +8 up or from −8 down
[15] = changes in parasitized red cell lysis, either direction – P. falciparum Indochina, OD700, 3 h, PSAC antagonist project, primary screen (AID 1156); conditions: P. falciparum-infected erythrocytes, osmotic lysis, higher = more signal, called active from +8 up or from −8 down
[16] = plasmodial surface anion channel blockers, osmotic lysis – cell-based, P. falciparum Indochina, OD700, 18 h, primary screen (AID 1157); conditions: P. falciparum Indochina infected erythrocytes, osmotic lysis OD700, 18 h; higher = more signal, called active from +8 up or from −8 down
[17] = S6 kinase pathway phospho-S6 level changes – cell-based, A549, cytoblot, luminescence, serum-stimulated, primary screen (AID 1158); conditions: 5 h, higher = more signal;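 also: serum-stimulated A549 lung adenocarcinoma cells; signal is phosphorylated S6 detected by cytoblot immunostaining with HRP secondary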
[18] = target: NADPH oxidase 2 (Homo sapiens) (UniProt P04839); assay: compounds shifting NOX2 Amplex Red fluorescence – cell-based, HEK293-NOX2, PMA-stimulated, NOX inhibitor project, primary screen (AID 1159); conditions: 45 min, higher = more signal, called active from +8 up or from −8 down; also: test concentration not given here
Chain of NADPH oxidase 2 (Homo sapiens) (P04839 whole entry, looked up): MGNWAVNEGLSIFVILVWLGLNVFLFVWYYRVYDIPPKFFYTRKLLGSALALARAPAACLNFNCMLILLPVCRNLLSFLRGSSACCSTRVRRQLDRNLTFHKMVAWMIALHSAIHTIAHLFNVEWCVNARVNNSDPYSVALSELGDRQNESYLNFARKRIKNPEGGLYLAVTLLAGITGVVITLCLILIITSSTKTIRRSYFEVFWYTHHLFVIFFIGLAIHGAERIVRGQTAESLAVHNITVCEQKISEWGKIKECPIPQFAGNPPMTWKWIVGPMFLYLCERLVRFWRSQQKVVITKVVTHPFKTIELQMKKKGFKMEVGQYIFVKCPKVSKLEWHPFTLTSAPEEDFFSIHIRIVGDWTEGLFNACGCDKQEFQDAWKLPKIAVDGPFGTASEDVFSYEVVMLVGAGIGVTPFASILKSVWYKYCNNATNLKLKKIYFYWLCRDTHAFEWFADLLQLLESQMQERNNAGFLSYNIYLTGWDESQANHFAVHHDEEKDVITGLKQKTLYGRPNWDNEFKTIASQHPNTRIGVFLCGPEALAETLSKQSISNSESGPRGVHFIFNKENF

[19] = target: NADPH oxidase 4 (Homo sapiens) (UniProt Q9NPH5); assay: compounds shifting NOX4 Amplex Red fluorescence – cell-based, HEK293-NOX4, tetracycline-induced, NOX inhibitor project, primary screen (AID 1160); conditions: HEK293-NOX4, Amplex Red H2O2 fluorescence, 45 min; higher = more signal, called active from +8 up or from −8 down
Chain of NADPH oxidase 4 (Homo sapiens) (Q9NPH5 whole entry, looked up): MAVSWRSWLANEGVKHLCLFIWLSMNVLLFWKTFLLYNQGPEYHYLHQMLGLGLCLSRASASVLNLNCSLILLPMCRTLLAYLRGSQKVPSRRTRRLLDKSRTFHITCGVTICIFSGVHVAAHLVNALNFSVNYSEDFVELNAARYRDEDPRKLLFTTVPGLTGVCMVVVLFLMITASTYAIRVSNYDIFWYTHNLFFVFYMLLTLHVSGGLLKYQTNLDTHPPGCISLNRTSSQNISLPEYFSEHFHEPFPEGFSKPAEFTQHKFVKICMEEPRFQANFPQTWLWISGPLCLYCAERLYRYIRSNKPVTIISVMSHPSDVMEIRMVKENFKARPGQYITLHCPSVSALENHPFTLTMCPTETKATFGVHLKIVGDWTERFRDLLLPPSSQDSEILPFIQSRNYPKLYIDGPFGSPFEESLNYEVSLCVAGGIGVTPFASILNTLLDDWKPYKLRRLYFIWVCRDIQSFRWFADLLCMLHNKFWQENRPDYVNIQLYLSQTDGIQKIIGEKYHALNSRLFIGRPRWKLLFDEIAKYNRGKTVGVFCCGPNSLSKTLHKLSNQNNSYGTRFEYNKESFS

[20] = target: NADPH oxidase 5 (Homo sapiens) (UniProt Q96PH1); assay: compounds shifting NOX5 Amplex Red fluorescence – cell-based, HEK293-NOX5, NOX inhibitor project, primary screen (AID 1161); conditions: HEK293-NOX5, ionomycin, 45 min, higher = more signal
Chain of NADPH oxidase 5 (Homo sapiens) (Q96PH1 whole entry, looked up): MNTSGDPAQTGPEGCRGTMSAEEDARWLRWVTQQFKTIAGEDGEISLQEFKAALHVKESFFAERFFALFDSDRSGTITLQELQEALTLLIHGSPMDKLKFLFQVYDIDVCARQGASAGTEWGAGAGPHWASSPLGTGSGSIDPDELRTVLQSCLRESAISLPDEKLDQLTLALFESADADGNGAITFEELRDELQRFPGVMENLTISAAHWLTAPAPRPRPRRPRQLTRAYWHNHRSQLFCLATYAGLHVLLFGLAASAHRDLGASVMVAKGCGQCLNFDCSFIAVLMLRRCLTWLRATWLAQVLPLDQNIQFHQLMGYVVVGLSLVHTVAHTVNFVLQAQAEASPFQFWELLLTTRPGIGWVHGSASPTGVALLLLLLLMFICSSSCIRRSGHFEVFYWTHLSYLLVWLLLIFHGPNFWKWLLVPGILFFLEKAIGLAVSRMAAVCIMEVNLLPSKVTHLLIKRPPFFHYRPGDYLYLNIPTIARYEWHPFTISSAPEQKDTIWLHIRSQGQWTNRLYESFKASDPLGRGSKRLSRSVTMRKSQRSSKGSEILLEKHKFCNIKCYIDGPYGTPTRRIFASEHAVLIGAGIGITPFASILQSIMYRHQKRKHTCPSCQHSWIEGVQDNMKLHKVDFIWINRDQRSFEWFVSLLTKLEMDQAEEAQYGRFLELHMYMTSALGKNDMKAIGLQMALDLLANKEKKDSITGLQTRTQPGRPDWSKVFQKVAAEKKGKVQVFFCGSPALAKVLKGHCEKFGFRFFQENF

CO[C@H]1O[C@H](CO)[C@@H](OC(=O)Nc2ccccc2-c2ccccc2)[C@H](OC(=O)Nc2ccccc2-c2ccccc2)[C@@H]1OC(=O)Nc1ccccc1-c1ccccc1
composite z-score [1]: 0.689 | z-score [2]: -3.41 (inactive) | z-score [3]: -0.399 (inactive) | z-score [4]: 0.391 (inactive) | z-score [5]: 0.0225 (inactive) | composite z-score [6]: 1.08 | composite z-score [7]: 0.173 | composite z-score (Torsin-1A (Homo sapiens) [8]): 0.1 | composite z-score (Torsin-1A (Homo sapiens) [9]): 0.53 | composite z-score [10]: 1.37 | z-score [11]: 1.23 (inactive) | composite z-score [12]: 0.407 | z-score [13]: 1.79 (inactive) | z-score [14]: 1.44 (inactive) | z-score [15]: 0.552 (inactive) | z-score [16]: 0.938 (inactive) | z-score [17]: -0.296 | z-score [18]: 2.02 (inactive) | z-score [19]: 0.114 (inactive) | z-score [20]: -0.114

Cc1ccc([C@H]2C(C(=O)O)=CCN2S(=O)(=O)c2ccc(C)cc2)cc1
composite z-score [1]: -0.171 | z-score [2]: -0.849 (inactive) | z-score [3]: 0.668 (inactive) | z-score [4]: -0.48 (inactive) | z-score [5]: -0.119 (inactive) | composite z-score [6]: 0.468 | composite z-score [7]: 0.0108 | composite z-score (Torsin-1A (Homo sapiens) [8]): 0.593 | composite z-score (Torsin-1A (Homo sapiens) [9]): 0.435 | composite z-score [10]: 0.0688 | z-score [11]: -0.813 (inactive) | composite z-score [12]: -0.0308 | z-score [13]: 1.48 (inactive) | z-score [14]: 0.495 (inactive) | z-score [15]: 0.164 (inactive) | z-score [16]: 0.291 (inactive) | z-score [17]: -0.579 | z-score [18]: 0.441 (inactive) | z-score [19]: -0.84 (inactive) | z-score [20]: -1.62

C=CC1c2cc(O)c(OC)cc2CCN1Cc1cccc(OC(F)(F)F)c1 (stereo not given)
composite z-score [1]: -0.415 | z-score [2]: -2.49 (inactive) | z-score [3]: 0.0435 (inactive) | z-score [4]: -0.527 (inactive) | z-score [5]: 1.28 (inactive) | composite z-score [6]: 0.577 | composite z-score [7]: -0.152 | composite z-score (Torsin-1A (Homo sapiens) [8]): -1.1 | composite z-score (Torsin-1A (Homo sapiens) [9]): 0.88 | composite z-score [10]: 0.12 | z-score [11]: 0.277 (inactive) | composite z-score [12]: 0.123 | z-score [13]: 5.32 (inactive) | z-score [14]: 0.544 (inactive) | z-score [15]: 0.2 (inactive) | z-score [16]: 0.451 (inactive) | z-score [17]: -0.318 | z-score [18]: -4.69 (inactive) | z-score [19]: -2.9 (inactive) | z-score [20]: -4.4

Cc1ccc(/C=C/C=O)cc1
composite z-score [1]: -0.355 | z-score [2]: 0.0606 (inactive) | z-score [3]: 0.38 (inactive) | z-score [4]: -0.141 (inactive) | z-score [5]: 0.243 (inactive) | composite z-score [6]: -0.461 | composite z-score [7]: -0.176 | composite z-score (Torsin-1A (Homo sapiens) [8]): -1.39 | composite z-score (Torsin-1A (Homo sapiens) [9]): -0.357 | composite z-score [10]: -0.327 | z-score [11]: 1.24 (inactive) | composite z-score [12]: -0.22 | z-score [13]: 0.248 (inactive) | z-score [14]: 0.0672 (inactive) | z-score [15]: -0.0637 (inactive) | z-score [16]: 0.0324 (inactive) | z-score [17]: -0.139 | z-score [18]: -0.225 (inactive) | z-score [19]: -0.104 (inactive) | z-score [20]: 1.17

COCCOC(=O)N1C(=O)[C@@]2(c3cc(C#CC4(O)CCCCCC4)ccc31)[C@H](C(=O)Nc1nc3ccccc3s1)[C@H]1C(=O)O[C@H](c3ccccc3)[C@H](c3ccccc3)N1[C@@H]2c1ccc(OCCO)cc1
composite z-score [1]: 0.564 | z-score [2]: -3.02 (inactive) | z-score [3]: -1.1 (inactive) | z-score [4]: -0.748 (inactive) | z-score [5]: 1.65 (inactive) | composite z-score [6]: 0.587 | composite z-score [7]: 0.366 | composite z-score (Torsin-1A (Homo sapiens) [8]): 0.669 | composite z-score (Torsin-1A (Homo sapiens) [9]): 0.849 | composite z-score [10]: 1.42 | z-score [11]: 0.197 (inactive) | composite z-score [12]: 0.411 | z-score [13]: 2.97 (inactive) | z-score [14]: 2.39 (inactive) | z-score [15]: 1.73 (inactive) | z-score [16]: 2.27 (inactive) | z-score [17]: 0.481 | z-score [18]: 0.566 (inactive) | z-score [19]: -0.595 (inactive) | z-score [20]: 0.0214

COC(=O)[C@@]1(Cc2ccccc2)[C@H]2c3cc(C(=O)N4CCCC4)n(Cc4c(CO)[nH]cc(C)c4=O)c3C[C@H]2CN1C(=O)c1ccccc1
composite z-score [1]: 0.652 | z-score [2]: 0.0519 (inactive) | z-score [3]: -0.0914 (inactive) | z-score [4]: 0.0109 (inactive) | z-score [5]: 0.473 (inactive) | composite z-score [6]: 1.01 | composite z-score [7]: -0.101 | composite z-score (Torsin-1A (Homo sapiens) [8]): 0.4 | composite z-score (Torsin-1A (Homo sapiens) [9]): 0.491 | composite z-score [10]: -0.547 | z-score [11]: -1.73 (inactive) | composite z-score [12]: -0.0971 | z-score [13]: 0.315 (inactive) | z-score [14]: 0.32 (inactive) | z-score [15]: 1.27 (inactive) | z-score [16]: 0.397 (inactive) | z-score [17]: -0.289 | z-score [18]: 0.562 (inactive) | z-score [19]: -0.976 (inactive) | z-score [20]: -2.9

CCCCCCCCCCC(O)C1C=CC2C(=O)NC(=O)C2N1Nc1ccc(Cl)cc1Cl (stereo not given)
composite z-score [1]: 0.333 | z-score [2]: -1.95 (inactive) | z-score [3]: -0.0821 (inactive) | z-score [4]: -0.136 (inactive) | z-score [5]: -0.407 (inactive) | composite z-score [6]: -0.261 | composite z-score [7]: -0.0131 | composite z-score (Torsin-1A (Homo sapiens) [8]): -1.76 | composite z-score (Torsin-1A (Homo sapiens) [9]): 0.0193 | composite z-score [10]: -0.349 | z-score [11]: -2.32 (inactive) | composite z-score [12]: 0.335 | z-score [13]: 4.61 (inactive) | z-score [14]: 2.51 (inactive) | z-score [15]: -1.75 (inactive) | z-score [16]: 1.78 (inactive) | z-score [17]: -0.428 | z-score [18]: 0.684 (inactive) | z-score [19]: -1.86 (inactive) | z-score [20]: -0.838

CC[C@@H]1C=C(C(=O)O)[C@H](c2ccc(C)cc2)N1S(=O)(=O)c1ccc(C)cc1
composite z-score [1]: -0.412 | z-score [2]: -0.52 (inactive) | z-score [3]: -0.498 (inactive) | z-score [4]: -0.527 (inactive) | z-score [5]: 1.03 (inactive) | composite z-score [6]: 0.583 | composite z-score [7]: 0.0516 | composite z-score (Torsin-1A (Homo sapiens) [8]): 0.063 | composite z-score (Torsin-1A (Homo sapiens) [9]): 0.247 | composite z-score [10]: -0.103 | z-score [11]: -0.557 (inactive) | composite z-score [12]: 0.0582 | z-score [13]: 1.08 (inactive) | z-score [14]: 0.661 (inactive) | z-score [15]: -0.245 (inactive) | z-score [16]: 0.856 (inactive) | z-score [17]: -0.362 | z-score [18]: 0.587 (inactive) | z-score [19]: -0.57 (inactive) | z-score [20]: -1.24
